{"source": "PubChem BioAssay AID493098", "about": "(Sanford-Burnham Center for Chemical Genomics, 2011)", "note": "“And” between values parts separate entries of the source, which are not always exact repeats. Identical values can stand only once. In all, about 340,000 compounds went through this assay and about 1,700 (0.5%) were called active. The list comes from a sample in which actives are over-represented; it also holds similar structures and randomly drawn compounds. A number with no mark means an inactive call.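 How the source made its calls: active means compounds whose inhibition of the agonist-driven luminescence signal at 20 µM reaches about 50% (limit read from the data); inactive means the rest.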"}
{"target": "C-C chemokine receptor type 6 (Homo sapiens) (UniProt P51684)", "sequence (P51684 whole entry, looked up)": "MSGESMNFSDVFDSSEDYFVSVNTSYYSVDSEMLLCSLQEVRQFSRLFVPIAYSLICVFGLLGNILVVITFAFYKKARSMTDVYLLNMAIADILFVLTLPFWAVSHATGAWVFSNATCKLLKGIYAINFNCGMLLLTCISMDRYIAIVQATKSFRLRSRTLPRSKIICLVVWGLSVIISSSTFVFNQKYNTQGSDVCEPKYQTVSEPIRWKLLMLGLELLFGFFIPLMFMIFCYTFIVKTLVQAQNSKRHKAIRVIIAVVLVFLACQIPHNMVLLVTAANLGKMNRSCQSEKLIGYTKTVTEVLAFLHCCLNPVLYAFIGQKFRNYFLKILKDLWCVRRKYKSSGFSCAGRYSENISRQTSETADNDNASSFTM", "test": "CCR6 receptor antagonists, primary screen, cell-based, CHO-K1, luminescence, beta-arrestin, uHTS (AID 493098);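 further: cells stimulated with CCL20 at 14 nM final; plate controls were DMSO with CCL20 for no effect and DMSO without agonist for full effect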", "settings": "CHO-K1 CCR6 PathHunter beta-arrestin, CCL20-stimulated, at 20 µM, stronger effect = higher value"}
{"smiles": "C=CCn1c(C(C)NC(=O)CC)nc2ccccc21", "note": "(stereo not drawn)", "inhibition": "2.5%"}
{"smiles": "COc1ccc(NC(=O)COC(=O)c2ccc(NS(=O)(=O)/C=C/c3ccccc3)cc2)cc1", "inhibition": "21.3%"}
{"smiles": "Cc1ccc(C)c(OCCC(=O)OCC(=O)N2CCN(c3ccccc3)CC2)c1", "inhibition": "20.8%"}
{"smiles": "C/C(=N\\NC(=O)Cc1ccc(Cl)cc1)c1ccccn1", "inhibition": "102% (active)"}
{"smiles": "Nc1ccc(SCCN2C(=O)c3ccccc3C2=O)cc1", "inhibition": "-6.02%"}
{"smiles": "COc1ccc(OC)c(-c2csc(NC(=O)C3=NNC(=O)CC3)n2)c1", "inhibition": "-1%"}
{"smiles": "CCC(C)N1C(=O)S/C(=C/c2ccc(Sc3nc4ccccc4[nH]3)o2)C1=O", "note": "(stereo not drawn)", "inhibition": "15.6%"}
{"smiles": "COc1ccc(OC)c(CCNC(=O)c2nn(C)c3c2CS(=O)(=O)c2ccccc2-3)c1", "inhibition": "9.14%"}
{"smiles": "CC(=O)/C(=N\\Nc1ccc(Cl)cc1Cl)Sc1cccc2cccnc12", "inhibition": "65.9% (active)"}
{"smiles": "CCn1c(SCC(=O)N/N=C/c2ccncc2)nc2ccccc21", "inhibition": "10.1%"}
{"smiles": "Cc1cccc(NC(=O)c2nc(S(=O)(=O)Cc3ccccc3)ncc2Cl)c1", "inhibition": "82% (active)"}
{"smiles": "O=S(=O)(Nc1cc(Cl)ccc1N1CCOCC1)c1ccccc1Cl", "inhibition": "17.2%"}
{"smiles": "CCCC1CCC(=NNC(=S)NCCc2ccccc2)CC1", "note": "(stereo not drawn)", "inhibition": "54.4% (active)"}
{"smiles": "CCOC(=O)CN1C(=O)C(=O)c2cc(C)ccc21", "inhibition": "15.8%"}
{"smiles": "Cc1cc(C(=O)N2CCC(C(=O)O)CC2)c(C(F)(F)F)o1", "inhibition": "4.3%"}
{"smiles": "NS(=O)(=O)c1ccc(CCNS(=O)(=O)c2cccc3cccnc23)cc1", "inhibition": "12.6%"}
{"smiles": "CSCCC(NC(=O)COc1ccccc1)C(=O)OCc1ccc(Cl)cc1", "note": "(stereo not drawn)", "inhibition": "-15.3%"}
{"smiles": "COC(=O)C1NN=C(C(=O)c2ccc(Br)cc2)C1c1cccc(Br)c1", "note": "(stereo not drawn)", "inhibition": "52.8% (active)"}
{"smiles": "COC(=O)Cc1ccc(NC(=S)NCc2ccccc2)cc1", "inhibition": "-10.8%"}
{"smiles": "Cc1cc(C)nc(S/C=C/C(=O)c2ccccc2)n1", "inhibition": "54.2% (active)"}
{"smiles": "Cc1nc(-c2ccc(F)cc2)c(CC(=O)Nc2cc(S(=O)(=O)N3CCCCC3)ccc2C)s1", "inhibition": "5.08%"}
{"smiles": "Cc1nc(SCC(=O)NC2CCCCC2C)c(C#N)c(C)c1C", "note": "(stereo not drawn)", "inhibition": "13%"}
{"smiles": "O=C(NNC(=O)c1cnccc1C(F)(F)F)c1ccc(Cl)cc1", "inhibition": "-1.91%"}
{"smiles": "COc1cccc(OC)c1C(=O)NC(=S)Nc1ccc(N2CCOCC2)c(Cl)c1", "inhibition": "8.18%"}
{"smiles": "S=c1[nH]nc(/C=C/c2ccccc2)o1", "inhibition": "-11.1%"}
{"smiles": "CCOC(=O)NC(C(F)(F)F)(C(F)(F)F)P(=O)(c1ccccc1)c1ccccc1", "inhibition": "11.6%"}
{"smiles": "CC(C)NC(=O)c1ccc(Sc2ccccc2)c([N+](=O)[O-])c1", "inhibition": "10.2%"}
{"smiles": "Oc1ccc(N=Nc2nccs2)c(O)c1", "inhibition": "67% (active)"}
{"smiles": "O=[N+]([O-])c1ccc(N2CCOCC2)cc1", "inhibition": "7.93%"}
{"smiles": "CCN1CCC(O)(/C=C/c2ccc(C)cc2)C(C(=O)/C=C/c2ccc(C)cc2)C1", "note": "(stereo not drawn)", "inhibition": "63.6% (active)"}
{"smiles": "Cc1ccc2c(c1)C1C[N+](C)(CC(=O)c3ccccc3)CCC1N2C(=O)c1ccccc1Cl", "note": "(stereo not drawn)", "inhibition": "7.95%"}
{"smiles": "O=c1nc(N/N=C/c2ccco2)cn[nH]1", "inhibition": "3.85%"}
{"smiles": "C=CCn1c(P(C)(=O)O)nc2ccccc21", "inhibition": "2.22% and 1.13%"}
{"smiles": "Cc1cc(C)cc(OCC(=O)NNC(=O)CCN2C(=O)c3ccccc3C2=O)c1", "inhibition": "10.7%"}
{"smiles": "CC1CN(Cc2ccco2)C(=S)N(c2ccccc2)C1=O", "note": "(stereo not drawn)", "inhibition": "9.82%"}
{"smiles": "Cc1csc(SCC(=O)N(c2ccccc2)C(C)C)n1", "inhibition": "13.7%"}
{"smiles": "CCC(C)N(C(=O)Cn1nc(C)c([N+](=O)[O-])c1C)C1CCS(=O)(=O)C1", "note": "(stereo not drawn)", "inhibition": "-5.11%"}
{"smiles": "CN(/N=C/c1ccccc1)C(=S)c1ccccc1", "inhibition": "23.9%"}
{"smiles": "CCn1c(=S)[nH]c2cc(S(=O)(=O)N3CCOCC3)ccc21", "inhibition": "-2.44%"}
{"smiles": "O=C(NC1=CC(=O)c2ccccc2C1=O)c1ccccc1", "inhibition": "83% (active)"}
{"smiles": "O=C(CO/N=C/c1ccc(OC(F)F)cc1)NCc1ccc(F)cc1", "inhibition": "16.1%"}
{"smiles": "CCCCS(=O)c1snnc1C", "note": "(stereo not drawn)", "inhibition": "4.33%"}
{"smiles": "O=C(NN=Cc1ccc([N+](=O)[O-])cc1)C1CC1", "inhibition": "-1.3%"}
{"smiles": "CCCOC(=O)Cc1c(O)c2ccccc2[nH]c1=O", "inhibition": "-17.8%"}
{"smiles": "O=C1Nc2ccc([N+](=O)[O-])cc2C1=Nc1cccc(CO)c1", "inhibition": "57.4% (active)"}
{"smiles": "O=C(C1CCCO1)N(Cc1ccccc1)c1ccccc1", "note": "(stereo not drawn)", "inhibition": "2.47%"}
{"smiles": "CCN(CC)C(=O)CSc1nnc(CNc2ccc(F)cc2)n1Cc1ccco1", "inhibition": "6.14%"}
{"smiles": "Oc1ccc2ccccc2c1N=Nc1nccs1", "inhibition": "94.3% (active)"}
{"smiles": "Cc1cc(C(=O)N/N=C/c2cc([N+](=O)[O-])cc(C)c2O)n[nH]1", "inhibition": "34.7%"}
{"smiles": "O=C(O)CCN(Cc1ccccc1)S(=O)(=O)c1c(Cl)cccc1Cl", "inhibition": "4.62%"}
{"smiles": "Cc1c(Cl)cccc1NC(=O)CSc1ccc(-c2cccnc2)nn1", "inhibition": "12.9%"}
{"smiles": "c1ccc2c(c1)OC1OC2Oc2ccccc21", "inhibition": "19.4%"}
{"smiles": "C#CCO[C@@H]1C[C@H](n2cnc3c(=O)[nH]c(NC(=O)C(C)C)nc32)O[C@@H]1CO", "inhibition": "-6.43%"}
{"smiles": "Cc1nc2cc(C(F)(F)F)ccc2n1CCNc1nc(-c2cc(Cl)c(N)c(Cl)c2)cs1", "inhibition": "6.34%"}
{"smiles": "NS(=O)(=O)c1cc(C(=O)OCC(=O)NNC(=O)c2ccccc2)ccc1Cl", "inhibition": "0.62%"}
{"smiles": "O=C(/C=C/Sc1ncn[nH]1)c1ccc(Cl)cc1", "inhibition": "31.6%"}
{"smiles": "O=[N+]([O-])c1cc(Br)c(O)c(/C=N/Nc2nc3ccccc3s2)c1", "inhibition": "54.2% (active)"}
{"smiles": "CCc1nccn1S(=O)(=O)c1cccc([N+](=O)[O-])c1", "inhibition": "3.26%"}
